# Article PMC5540273 (PLoS ONE, 2017)
# System: MAP3K15
# Details: concentration: 1 μM, replicates: in singlicate; n = 1
# 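Also: KINOMEscan kinase panel screen.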
row,Structure (SMILES),%Inh
1,Nc1n[nH]c2cnc(-c3ccccc3)cc12 [SB-642124],21%
2,COc1cc(Nc2nccc(N3CCC(NC(=O)Nc4cccc(C(C)=O)c4)C3)n2)cc(OC)c1OC (centres unmarked) [GSK1379753],0%
3,O=C(NC1CCN(c2ccnc(Nc3ccc(F)cc3)n2)C1)c1cc2ccccc2s1 (centres unmarked) [GSK1379716],0%
4,c1ccc(-c2cnc3nccnn23)cc1 [AH20685],0%
5,Nc1ncnc2c1nc(-c1ccccc1)n2-c1ccccc1 [SKF-97293],22%
6,CN(C)Cc1ccc(-c2ccc3c(Nc4ccc(Oc5ccccn5)cc4)ccnc3c2)o1 [GW567148],0%
7,COc1cc(Nc2nccc(N3CCC(NC(=O)c4cc5ccccc5s4)C3)n2)cc(OC)c1OC (centres unmarked) [GSK1379760],0%
8,Cl.Cl.NCC(NCc1ccc(-c2ccnc3[nH]ccc23)s1)c1ccccc1 (centres unmarked) [GSK1321565],0%
9,Cl.NC(=O)c1cccc(Nc2nccc(Nc3ccc(Oc4c(Cl)cccc4Cl)c(Cl)c3)n2)c1 [GW659009],18%
10,O=C(Nc1ccccc1F)NC1CCN(c2ccnc(Nc3ccc(F)cc3)n2)CC1 [GSK1379800],0%
11,Cc1ccc(C(=O)N2CC[C@@H](O)C2)cc1-n1c(C)cc(OCc2ccc(F)cc2F)c(Br)c1=O,0%
12,CN(C)S(=O)(=O)c1cc(-c2ccc3nccc(-c4cccc(S(N)(=O)=O)c4)c3c2)cnc1N [GSK1669921],23%
13,O=c1[nH]cc(-c2ccc(N3CCOCC3)cc2)c2sc(-c3cn[nH]c3)cc12 [GSK2276055],0%
14,CCCCc1nn2ncccc2c1-c1ccnc(Nc2ccc(N3CCN(C)CC3)cc2)n1 [GW684941],9%
15,O=C(Nc1cccc(-c2nn3ccccc3c2-c2ccnc(Nc3cccc(F)c3)n2)c1)c1c(F)ccc(F)c1Cl [GSK357952],66%
16,c1ccc(-c2n[nH]cc2Nc2ccnc3ccccc23)nc1 [GW694077],6%
17,COc1cc(Nc2nccc(-c3c(-c4cccc(NC(=O)c5c(F)cccc5F)c4)nn4ncccc34)n2)cc(OC)c1OC [GSK327238],0%
18,COc1cccc(C(=O)Nc2cccc(Oc3ccc4nc(NC(=O)C5CC5)cn4n3)c2)c1,0%
19,COCCOCCOc1cc2ncc3c4ccc(C#N)cc4[nH]c3c2cc1OC,65%
20,Nc1ncc(-c2ccc3nccc(-c4ccncc4)c3c2)cc1S(=O)(=O)N1CCOCC1 [GSK1627798],0%
21,Cc1cccc(NC(=O)Nc2ccc(Oc3ncnc4ccn(C)c34)cc2)c1,0%
22,CN1CCN(Cc2cccc(-c3ccc4c(Nc5ccc(Oc6ccccc6)cc5)ccnc4c3)c2)CC1 [GW578342],0%
23,COc1cccc(C2=C(Nc3ccc(Cl)c(C(=O)O)c3)C(=O)NC2=O)c1 [SB-390769],24%
24,COc1ccc(Nc2nccc(NCCNC(=O)c3cc4ccccc4s3)n2)cc1 [GSK1379896],0%
25,COc1ccc(CNC(=O)NC2CCN(c3ccnc(Nc4ccc(F)cc4)n3)CC2)cc1 [GSK1379788],0%

# System: MAP3K1
# Details: concentration: 1 μM, replicates: in singlicate; n = 1
row,Structure (SMILES),%Inh
1,CC(C)(C)c1ccc2nccc(Nc3cccc(O)c3)c2c1 [GW856795],0%
2,COc1cc2c(cc1OCCN1CCNCC1)ncc1c3ccc(C#N)cc3[nH]c21,33%
3,COc1cc(Nc2nccc(-c3c(-c4cccc(NC(=O)c5c(F)cccc5F)c4)nn4ccccc34)n2)cc(OC)c1OC [GSK323521],27%
4,Cc1ccc(S(=O)(=O)Nc2ccc(Nc3nccc(Nc4cccc5[nH]ncc45)n3)cc2)cc1 [GSK581271],5%
5,CCc1ccc(-c2ccc3c(c2)-c2c(cnn2C)S(=O)(=O)N3C)cc1,34%
6,O=C(Nc1cccc(-c2nn3ncccc3c2-c2ccnc(Nc3ccccc3)n2)c1)c1c(F)cccc1F [GSK198271],3%
7,Fc1ccc(-c2ncn(C3CCNCC3)c2-c2ccnc(Oc3ccc(-c4ccccc4)cc3)n2)cc1 [SB-245391],25%
8,CN(c1ccc(NC(=O)Nc2cc(C(F)(F)F)ccc2F)cc1)c1ccnc(Nc2ccc(S(N)(=O)=O)cc2)n1 [GW809893],33%
9,CC(=O)Nc1nc2cnc(Nc3cc(NC(=O)c4cccc(C5(C#N)CC5)c4Cl)ccc3C)nc2s1,0%
10,Cl.c1ccc(-c2ccc3c(Nc4ccc5[nH]ncc5c4)ccnc3c2)nc1 [GW440137],22%
11,COc1cc(Nc2ncc3c(C)nc(-c4cc5ccccc5[nH]4)n3n2)cc(OC)c1OC [GW869516],0%
12,COC(=O)Nc1nc2ccc(Oc3ccc(NC(=O)Nc4cc(C(F)(F)F)ccc4F)cc3)cc2n1C.Cl [GW692089],2%
13,Nc1n[nH]c2cnc(-c3ccccc3)cc12 [SB-642124],14%
14,COc1cc(Nc2nccc(N3CCC(NC(=O)Nc4cccc(C(C)=O)c4)C3)n2)cc(OC)c1OC (centres unmarked) [GSK1379753],1%
15,O=C(NC1CCN(c2ccnc(Nc3ccc(F)cc3)n2)C1)c1cc2ccccc2s1 (centres unmarked) [GSK1379716],16%
16,c1ccc(-c2cnc3nccnn23)cc1 [AH20685],0%
17,Nc1ncnc2c1nc(-c1ccccc1)n2-c1ccccc1 [SKF-97293],34%
18,CN(C)Cc1ccc(-c2ccc3c(Nc4ccc(Oc5ccccn5)cc4)ccnc3c2)o1 [GW567148],14%
19,COc1cc(Nc2nccc(N3CCC(NC(=O)c4cc5ccccc5s4)C3)n2)cc(OC)c1OC (centres unmarked) [GSK1379760],7%

row,Structure (SMILES),%Inh
1,Cl.Cl.NCC(NCc1ccc(-c2ccnc3[nH]ccc23)s1)c1ccccc1 (centres unmarked) [GSK1321565],0%
2,Cl.NC(=O)c1cccc(Nc2nccc(Nc3ccc(Oc4c(Cl)cccc4Cl)c(Cl)c3)n2)c1 [GW659009],0%
3,O=C(Nc1ccccc1F)NC1CCN(c2ccnc(Nc3ccc(F)cc3)n2)CC1 [GSK1379800],13%
4,Cc1ccc(C(=O)N2CC[C@@H](O)C2)cc1-n1c(C)cc(OCc2ccc(F)cc2F)c(Br)c1=O,0%
5,CN(C)S(=O)(=O)c1cc(-c2ccc3nccc(-c4cccc(S(N)(=O)=O)c4)c3c2)cnc1N [GSK1669921],6%
6,O=c1[nH]cc(-c2ccc(N3CCOCC3)cc2)c2sc(-c3cn[nH]c3)cc12 [GSK2276055],16%
7,CCCCc1nn2ncccc2c1-c1ccnc(Nc2ccc(N3CCN(C)CC3)cc2)n1 [GW684941],16%
8,O=C(Nc1cccc(-c2nn3ccccc3c2-c2ccnc(Nc3cccc(F)c3)n2)c1)c1c(F)ccc(F)c1Cl [GSK357952],0%
9,c1ccc(-c2n[nH]cc2Nc2ccnc3ccccc23)nc1 [GW694077],0%
10,COc1cc(Nc2nccc(-c3c(-c4cccc(NC(=O)c5c(F)cccc5F)c4)nn4ncccc34)n2)cc(OC)c1OC [GSK327238],11%
11,COc1cccc(C(=O)Nc2cccc(Oc3ccc4nc(NC(=O)C5CC5)cn4n3)c2)c1,9%
12,COCCOCCOc1cc2ncc3c4ccc(C#N)cc4[nH]c3c2cc1OC,0%
13,Nc1ncc(-c2ccc3nccc(-c4ccncc4)c3c2)cc1S(=O)(=O)N1CCOCC1 [GSK1627798],7%
14,Cc1cccc(NC(=O)Nc2ccc(Oc3ncnc4ccn(C)c34)cc2)c1,0%
15,CN1CCN(Cc2cccc(-c3ccc4c(Nc5ccc(Oc6ccccc6)cc5)ccnc4c3)c2)CC1 [GW578342],0%
16,COc1cccc(C2=C(Nc3ccc(Cl)c(C(=O)O)c3)C(=O)NC2=O)c1 [SB-390769],13%
17,COc1ccc(Nc2nccc(NCCNC(=O)c3cc4ccccc4s3)n2)cc1 [GSK1379896],15%
18,COc1ccc(CNC(=O)NC2CCN(c3ccnc(Nc4ccc(F)cc4)n3)CC2)cc1 [GSK1379788],4%
